# Source: PubChem BioAssay (NCI)
# This is part of a sample that, as a whole, favours compounds with a hit. Of some 79,000 tested, about 15% had one in any assay. A number with no mark means an inactive call. Activity calls are given as the source filed them. Cut-off read from the data, not from the text of the source: active = growth inhibition above about 70%; inactive = the rest.
# Experiment: NCI Yeast Anticancer Drug Screen. Data for the mlh1 rad18 strain (AID 175)
# Conditions: S. cerevisiae mlh1 rad18 strain growth inhibition; at 50.0 µM; hits give high values
# In short: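 Cells of a genetically altered yeast strain, deficient in DNA damage repair, were treated with compound. Their growth was then compared with that of vehicle-treated cultures to give inhibition.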
row,Structure (SMILES),growth inhibition
1,COC1C2C[C@@H](O)CCC2C(C(=O)OCCl)C[C@H]1O (some centres undefined),-30.2%
2,Oc1ccc2ccccc2c1C=NCCS,3.15%
3,[N-]=[N+]=NC12CC3C4CC5CC3C(C1)C(C5)C4C2,-8.45%
4,O=C(Oc1ccc2ccccc2c1)c1ccccc1,10.1%
5,CCOC(=O)CCC(C(=O)OCC)N1C(=O)c2ccccc2C1=O (centres undefined),-1.7%
6,CCO/N=C(/N)c1ncn(Cc2ccccc2)c1NCC(OCC)OCC,-16.9%
7,Cc1cccc(F)c1C,7.25%
8,CS/C(c1ccccc1)=[N+](\[O-])Cc1ccccc1,3.15%
9,C=CC1(C)C(C)=C(C)C(C)=C1C,9.4%
10,CC(=O)NC1c2ccccc2C(C)(C)C12CCC1(CC2)OCCO1 (centres undefined),-40.8%
11,COc1ccc(/C=C2\N=C(SC)NC2=O)cc1,-24.9%
12,CC(C)c1ccc(OC(=N)c2ccccc2)cc1,3.6%
13,CCCCCCCCCCCCCCCCCC1(c2ccccc2)NC(=O)NC1=O (centres undefined),-13.1%
14,Cc1ccc(N(C)C)cc1,6.4%
15,CC(=O)Nc1ncc2ccccc2c1-c1ccc(NC(=O)CCCl)cc1,12.8%
16,CC(=O)Nc1ccc(N(C)C)c(C)c1,-10.2%
17,O=S(CC(O)(c1ccccc1)c1ccccc1)c1ccccc1 (centres undefined),23.5%
18,CCCC(=O)OC1C=C2N3C(=O)C4CC56C(=CC(OC(C)=O)C7OC75)N4C(=O)C3CC26C2OC12 (centres undefined),85.2% (active)
19,CC1(C)CCCC2(C)[C@@H]1CC[C@]13C[C@](C)(CC[C@@H]21)[C@@H]3CO (some centres undefined),-19.9%
